Assay outcomes: PubChem BioAssay, National Center for Advancing Translational Sciences (NCATS)
This is a sample that favours compounds with a hit; in the whole collection about 9.3% have one here.
ELG1 repair inh: ELG1-dependent DNA repair inhibition | AID 504467 | Potency, µM (titrated, usually from 46.1 µM), usual class: inhibitors | HEK293T ELG1-luciferase reporter, luminescence, 16 h; DNA damage induced by 5-fluorouridine | 330,000 compounds, 2.3% hits; also: nearly all actives have a fitted effect of over 55% in size
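Step one: seed 2,000 cells per well. Step two: pin-transfer compound or DMSO alongside 5-fluorouridine. Step three: incubate 16 hr, 37 °C, 5% CO2. Step four: add ONE-Glo, wait 30 min, read luminescence.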
Rab9 promoter act: Rab9 promoter activation; 320,000 compounds, 2.8% hits; Potency, µM (titrated, usually from 9.22 µM), actives largely listed as activators; Huh7 Rab9 promoter-luciferase reporter, luminescence, 24 h; also: nearly all actives have a fitted effect of over 60% in size
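Huh7 cells stably carrying a Rab9 promoter-luciferase reporter, 1500 cells per well in OP-MEM I with 10% FBS, treated with compound 24 hours at 37C. Luciferase activity read by luminescence after 10 minutes with Amplite reagent.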
SMN2 splice enh: SMN2 splice variant enhancement | 210,000 compounds, 2.8% hits | AID 1458 | Potency, µM (top dose mostly 46.1 µM), hits mostly activators | HEK293 SMN2-luciferase splicing reporter, luminescence, 30-36 h; also: nearly all actives have a fitted effect of over 55% in size
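HEK293 cells carry an SMN2 minigene-luciferase reporter in which exon 7 inclusion puts luciferase in frame. Cells were seeded at 2000 cells/well, attached for 10-12 hours, then exposed to compounds for 30-36 hours at 37C before ONE-Glo luminescence.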
NPC1 prom act: NPC1 promoter activation | Huh7 NPC1 promoter luciferase reporter, 24 h | 320,000 compounds, 2.4% hits | Potency, µM (doses to about 9.22 µM), most hits filed as activators; also: nearly all actives have a fitted effect of over 60% in size
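Cells: Huh7 expressing luciferase under the NPC1 promoter, 1500/well. Seeded 2 h, compound added, incubated 24 h at 37 °C. Luciferase reagent, 10 min ambient, then luminescence.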
FLuc counter: firefly luciferase modulation, counter-screen for miR-21 project | P08659 | purified FLuc, Km substrates, luminescence inhibition | Potency, µM (highest dose often 57.5 µM), hits mostly inhibitors | 360,000 compounds, 6.9% hits; also: nearly all actives have a fitted effect of over 55% in size
Target sequence (P08659 whole entry, looked up): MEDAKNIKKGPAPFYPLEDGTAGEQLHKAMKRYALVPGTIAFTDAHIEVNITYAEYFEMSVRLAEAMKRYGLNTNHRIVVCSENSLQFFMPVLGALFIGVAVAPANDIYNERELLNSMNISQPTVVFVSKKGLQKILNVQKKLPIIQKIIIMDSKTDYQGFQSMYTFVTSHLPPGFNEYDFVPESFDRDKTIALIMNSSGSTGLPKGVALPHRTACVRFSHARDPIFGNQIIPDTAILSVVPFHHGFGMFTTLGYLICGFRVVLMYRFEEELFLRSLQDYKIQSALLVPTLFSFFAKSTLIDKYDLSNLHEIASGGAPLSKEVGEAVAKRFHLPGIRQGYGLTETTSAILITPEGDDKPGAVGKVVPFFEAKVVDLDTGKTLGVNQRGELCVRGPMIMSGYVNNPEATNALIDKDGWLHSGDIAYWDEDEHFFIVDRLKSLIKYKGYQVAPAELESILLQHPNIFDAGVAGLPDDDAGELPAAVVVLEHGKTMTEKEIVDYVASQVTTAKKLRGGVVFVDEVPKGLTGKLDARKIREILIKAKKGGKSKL
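Purified P. pyralis luciferase, 10 nM final, with Km-level 10 uM D-luciferin and 10 uM ATP in 50 mM Tris acetate pH 7.5, 10 mM Mg acetate, 0.01% Tween-20, 0.05% BSA; 6-point qHTS titration about 60 µM downward; luminescence read.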
ELG1 genotox: induces genotoxicity in HEK293T cells with luciferase-tagged ELG1; HEK293T ELG1-luciferase reporter, luminescence, 16 h; 330,000 compounds, 1.3% hits; AID 504466; Potency, µM (highest dose often 46 µM), most hits filed as activators; also: nearly all actives have a fitted effect of over 60% in size
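After overnight (16 hr) compound treatment at 37 °C, ELG1-luciferase HEK293T cells were lysed with ONE-Glo; luminescence quantified 30 min later at room temperature.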
Of the large screens only hits and unclear results are named; the others gave an inactive call. Calls follow the shape of the dose curve; as a rule, active = well fitted curve in the direction sought with a large enough effect; inconclusive = small, poorly fitted or top-dose-only effect, or another doubt; inactive = no such curve, though single readings can be large; an effect the other way counts as inactive or inconclusive.

COc1ccccc1CNC(=O)c1ccccc1OCc1ccc(F)cc1	none
COc1ccc(Cc2nc3ccc(C(=O)N(C)C(C)c4nccs4)cc3o2)cc1 (centres undefined)	none (no result: SMN2 splice enh)
Cc1cc(/C=C(/C#N)c2nc3ccccc3[nH]2)c(C)n1-c1cc(C(=O)O)cc(C(=O)O)c1	FLuc counter 17µM
O=C(COC(=O)c1n[nH]c2ccccc12)c1ccc(F)c(F)c1	FLuc counter 9.5µM (no result: SMN2 splice enh)
COc1ccc(C(=O)C2CCCN(C(=O)CCc3scnc3C)C2)c(C)c1 (centres undefined)	ELG1 repair inh inconclusive, Rab9 promoter act inconclusive, NPC1 prom act inconclusive, FLuc counter 19µM, ELG1 genotox inconclusive (no result: SMN2 splice enh)
COc1nc(-c2ccccc2)cc(-c2ccc(OC)c(OC)c2)n1	ELG1 repair inh inconclusive, FLuc counter inconclusive
O=C1CC(c2ccco2)Sc2nc3ccccc3n21 (centres undefined)	ELG1 repair inh inconclusive, FLuc counter 12µM, ELG1 genotox inconclusive
Fc1cccc(F)c1/C=N/Nc1ccccn1	ELG1 repair inh inconclusive, Rab9 promoter act inconclusive, SMN2 splice enh inconclusive, FLuc counter inconclusive
COc1ccc(-c2csc(Nc3ncccc3C)n2)cc1OC	ELG1 repair inh inconclusive, Rab9 promoter act inconclusive, SMN2 splice enh inconclusive, NPC1 prom act inconclusive
Cc1ccc(NC(=O)CN2C(=O)COc3ccc(S(=O)(=O)N4CCOCC4)cc32)cc1F	ELG1 repair inh inconclusive (no result: SMN2 splice enh)
COc1cc(CCN2C(=O)c3cccc4cccc(c34)C2=O)c(S(=O)(=O)N2CCC(C)CC2)cc1OC	ELG1 repair inh 21µM, FLuc counter inconclusive
COc1ccc(C(=O)Oc2cccc(/C=N/NC(N)=S)c2)cc1	SMN2 splice enh inconclusive, FLuc counter 12µM
CC(C)(C)OC(=O)N1CCCC(C(=O)CC#N)C1 (centres undefined)	ELG1 repair inh inconclusive
CCc1ccc(NC(=S)N2CCCC2)cc1	ELG1 repair inh inconclusive, Rab9 promoter act inconclusive, NPC1 prom act inconclusive, FLuc counter 21µM, ELG1 genotox 18µM (no result: SMN2 splice enh)
COc1ccc(CCNC(=O)COc2ccc(S(=O)(=O)NC3CCCCC3)cc2Cl)cc1OC	ELG1 repair inh 21µM
OC(CNCCc1ccccc1)c1ccccc1 (centres undefined)	none
Cc1nc2ccc(S(=O)(=O)N3CCCCC3)cc2s1	none (no result: SMN2 splice enh)
O=C(NCCc1ccc(Cl)cc1)c1n[nH]c2ccccc12	ELG1 repair inh inconclusive, Rab9 promoter act inconclusive, FLuc counter inconclusive
OCc1nc2ccc(Cl)cc2[nH]1	none (no result: SMN2 splice enh)
O=C(NC(NCCCN1CCOCC1)(C(F)(F)F)C(F)(F)F)C1CCCCC1	none
COC(=O)c1cc(C(=O)OCC(=O)NC(=O)NCc2ccccc2)cc([N+](=O)[O-])c1	none (no result: SMN2 splice enh)
COc1ccccc1C(=O)Oc1ccc2ccc(=O)oc2c1	FLuc counter inconclusive (no result: SMN2 splice enh)
O=C1C(C=Nc2ccc(F)cc2)=C(O)c2ccccc21	ELG1 repair inh inconclusive, Rab9 promoter act 0.794µM, NPC1 prom act 0.355µM, FLuc counter 0.269µM, ELG1 genotox inconclusive (no result: SMN2 splice enh)
CCCCNC(=S)Nc1ccc(SC(F)F)cc1	FLuc counter 17µM
Cc1cc(NC(=O)c2ccccc2[N+](=O)[O-])ccc1Br	ELG1 repair inh inconclusive, Rab9 promoter act inconclusive, FLuc counter 17µM, ELG1 genotox inconclusive
CCOc1ccc(C(=O)Nc2ccc(CN3CCOCC3)cc2)cc1Br	FLuc counter 13µM (no result: SMN2 splice enh)
Nc1nonc1-n1nnc(C(=O)N/N=C/c2ccco2)c1-c1ccccc1	none (no result: SMN2 splice enh)
CCOC(=O)c1c(C)nc2sc3c(=O)n(-c4ccc(OC)cc4)nnc3c2c1-c1ccc(OC)cc1	ELG1 repair inh inconclusive
CCOC(=O)C1=NOC(CN(c2ccccc2)S(=O)(=O)c2ccc(Cl)cc2)C1 (centres undefined)	none
O=C(/C=C/c1ccccc1Cl)NNC(=O)c1ccncc1	FLuc counter 21µM (no result: SMN2 splice enh)
NS(=O)(=O)c1ccc(Cl)c(C(=O)Nc2ccccc2[N+](=O)[O-])c1	none (no result: SMN2 splice enh)
COCCn1c(N/N=C(C)/C=C/c2ccccc2)nc2c1c(=O)[nH]c(=O)n2C	ELG1 repair inh 4.6µM (no result: SMN2 splice enh)
CC(/C=N/NC(=O)c1ccccc1F)=C\c1ccccc1	ELG1 repair inh inconclusive, Rab9 promoter act 1.1µM, NPC1 prom act 1.1µM, FLuc counter 3.4µM, ELG1 genotox inconclusive (no result: SMN2 splice enh)
O=C(/C=C/c1ccccc1)Nc1sc2c(c1C(=O)O)CCC2	ELG1 repair inh inconclusive, Rab9 promoter act inconclusive, NPC1 prom act inconclusive, FLuc counter 17µM (no result: SMN2 splice enh)
N#C/C(=N\Nc1ccc(Br)cc1)C(=N)N1CCOCC1	ELG1 repair inh inconclusive, Rab9 promoter act 4µM, SMN2 splice enh inconclusive, NPC1 prom act 3.5µM, FLuc counter inconclusive, ELG1 genotox inconclusive
O=C1CC(NS(=O)(=O)c2ccccc2F)CN1c1ccc2c(c1)OCCO2 (centres undefined)	none (no result: SMN2 splice enh)
COc1ccc(N(CC(=O)NC2CCCC2)C(=O)Cn2nnc(-c3ccc(OC)c(OC)c3)n2)cc1	none (no result: SMN2 splice enh)
COc1ccc(C(=O)NC(=S)NCc2ccc(-c3nc4ccccc4o3)cc2)cc1OC	ELG1 genotox inconclusive
Cc1cccc(N2NC(=O)/C(=C/c3ccc(-c4ccc(Cl)c(C(=O)O)c4)o3)C2=O)c1	FLuc counter 24µM
O=C(Nc1ccc(Cl)c(S(=O)(=O)N2CCOCC2)c1)c1cccs1	ELG1 repair inh 26µM (no result: Rab9 promoter act, SMN2 splice enh, NPC1 prom act, FLuc counter)
CCc1ccc(-c2nc(CCl)cs2)cc1	ELG1 repair inh inconclusive, Rab9 promoter act inconclusive, NPC1 prom act inconclusive, FLuc counter 3.8µM, ELG1 genotox inconclusive (no result: SMN2 splice enh)
O=C(/C=C/c1ccco1)Nc1ccc(Cl)c(S(=O)(=O)N2CCOCC2)c1	ELG1 repair inh 16µM, FLuc counter 19µM (no result: SMN2 splice enh)
CN(C)/N=C/C=C1\CCC/C(=C\c2ccc(F)c(F)c2)C1=O	ELG1 repair inh inconclusive, FLuc counter 21.3µM
CCC(Cc1ccccc1)NC(=O)c1ccc2nc(N3CCC(C)CC3)sc2c1 (centres undefined)	FLuc counter 12µM (no result: ELG1 repair inh, Rab9 promoter act, NPC1 prom act, ELG1 genotox)
O=C(NCCNC(=O)c1ccccc1)c1ccccc1	none (no result: SMN2 splice enh)
CCN(CC)S(=O)(=O)c1ccc(OC)c(NC(=O)C(C)Oc2ccc3c(C)cc(=O)oc3c2)c1 (centres undefined)	ELG1 repair inh 20.6µM
COc1ccc(-c2cc(=O)oc3cc(OCC(=O)Nc4ccccn4)ccc23)cc1	ELG1 repair inh inconclusive (no result: SMN2 splice enh)
